D3 antag – blocks the human D3 dopamine receptor. P35462. D3R cells, DiscoveRx beta-arrestin luminescence, antagonist mode; stronger effect = lower value. max response, negative = inhibition, %. 360,000 tested, 2.5% active. AID 652054; in the data active = max response below about -50%; inconclusive = no clear call, values can overlap the other calls; note: % is set by controls: 0 for no effect and ±100 for the full control effect
Target sequence (P35462 whole entry, looked up): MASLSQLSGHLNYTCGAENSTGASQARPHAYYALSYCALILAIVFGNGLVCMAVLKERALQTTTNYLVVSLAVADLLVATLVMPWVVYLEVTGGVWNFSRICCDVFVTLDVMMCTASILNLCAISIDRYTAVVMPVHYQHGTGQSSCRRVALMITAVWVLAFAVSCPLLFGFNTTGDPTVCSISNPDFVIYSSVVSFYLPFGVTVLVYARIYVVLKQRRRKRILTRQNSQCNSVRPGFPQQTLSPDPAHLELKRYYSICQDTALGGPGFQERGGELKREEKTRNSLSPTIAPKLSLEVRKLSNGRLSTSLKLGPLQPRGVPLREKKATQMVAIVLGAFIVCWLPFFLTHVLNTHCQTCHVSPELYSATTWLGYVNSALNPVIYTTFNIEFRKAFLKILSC
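Cells expressing the human receptor were seeded at 1500 cells/well, incubated overnight at 37 degrees C in 5% CO2, then exposed to library compounds with dopamine controls for 90 minutes at 37 degrees C before luminescent detection.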
DRD3 agonist – agonists of human D3 dopamine receptor. max activation, %. AID 652048. P35462. D3R DiscoveRx beta-arrestin cells, luminescence, 90 min. 410,000 tested, 0.58% active; in the data active = max activation above about 30%; note: 0% is about no effect
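Agonist-mode cell screen: cells plated at 1500/well and incubated overnight at 37 °C, then exposed to library compounds for 90 min at 37 °C. Detection reagent was added for 30–60 min at room temperature, and luminescence was read.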
RGS4 inh – inhibitors of human regulator of G protein signaling 4; P49798; Transcreener GDP fluorescence polarization, RGS4-accelerated GTP hydrolysis; Potency, µM (series often up to 114 µM), inactives show at the top dose activity change, negative = inhibition, most hits filed as inhibitors; 390,000 tested, 0.039% active; AID 504845; note: potency is the fitted concentration of half-maximal effect; % is set by controls: 0 for no effect and ±100 for the full control effect; nearly all actives have a fitted effect of over 75% in size
Target sequence (P49798 whole entry, looked up): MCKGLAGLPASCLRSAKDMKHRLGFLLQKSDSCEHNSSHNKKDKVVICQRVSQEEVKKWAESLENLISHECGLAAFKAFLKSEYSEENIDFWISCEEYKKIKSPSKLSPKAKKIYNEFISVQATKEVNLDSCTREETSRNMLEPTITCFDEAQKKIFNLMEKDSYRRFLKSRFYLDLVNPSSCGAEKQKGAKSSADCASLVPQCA
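MLSMR compounds (23 nl, pin-transferred) preincubated 10 min at room temperature with a 500nM (2x) first reagent, then RGS4 at 900nM (2x) plus Transcreener GDP mix added; fluorescence polarization (620/688 nm) read before and after 90 min at 30 °C.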
BRCA1 expr act – activators of BRCA1 expression; MCF7-BRCA1-FFLuc reporter, luminescence, 48 h; response scale: scaled: vehicle 0%, 10 µM genistein 100%; Potency, µM (titrated, usually from 46.1 µM), without a hit: top-dose activation, most hits filed as activators; 380,000 tested, 1.1% active; AID 624202; note: potency is the fitted concentration of half-maximal effect; nearly all actives have a fitted effect of over 80% in size
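Reporter cells (MCF7, BRCA1 promoter-firefly luciferase) received library compounds across a concentration series for 48 h. End-point luminescence was measured and concentration-effect curves derived after normalization.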
B2AR arrestin – agonists driving beta-arrestin recruitment to human beta2-adrenergic receptor | Potency, µM (highest dose often 46.1 µM), without a hit: at the top dose activation, usual class: activators | P07550 | 330,000 tested, 0.02% active | beta-arrestin recruitment to beta2AR, cell-based reporter | AID 492947;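 note: potency is the fitted concentration of half-maximal effect; 0% = DMSO controls and full agonism = EC100 isoproterenol or metaproterenol; nearly all actives have a fitted effect of over 65% in size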
PTHR1 agonist – agonists of human PTHR1 parathyroid hormone receptor; Q03431; HEK293 GP2 PTHR1 cells, GloSensor cAMP luminescence, 1 h; Potency, µM (doses to about 115 µM), without a hit: at the highest dose activation, usual class: activators; 410,000 tested, 0.075% active; note: potency is the fitted concentration of half-maximal effect; nearly all actives have a fitted effect of over 55% in size
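HEK-293-derived GP2 cells expressing PTHR1 and a GloSensor cAMP reporter, 3,000/well, plated overnight, given luciferin plus IBMX (each 0.5 mM as added) for 1 h at 37 °C, then compound for 1 h at 37 °C. Luminescence was read after 15 min at room temperature.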
An asterisk follows results filed as active; i = inactive; ? = inconclusive; / = not tested or not shown; ! = not active in a repeat; [ ] = another dose, or the depositor's remark. Shown are actives, neighbours in structure and some others; about 3.7% of the full set was active somewhere. Unless noted, calls come from the whole dose curve; as a rule, active = well fitted curve in the direction sought with a large enough effect; inconclusive = small, poorly fitted or top-dose-only effect, or another doubt; inactive = no such curve, though single readings can be large; an effect the other way counts as inactive or inconclusive.

SMILES	D3 antag	DRD3 agonist	RGS4 inh	BRCA1 expr act	B2AR arrestin	PTHR1 agonist
COc1ccc(CN(C)C(=O)CCC(=O)N2CCN(S(=O)(=O)c3ccc(Cl)cc3)CC2)c(OC)c1	4	3	-8%	-36%	/	-8%
O=C(O)c1cc([N+](=O)[O-])cc2c1nnn2O	-68*	-25	-3%	0%	0%	i
CCCCN(C=O)c1c(CC)nc2ccc(C(=O)NCc3ccccc3OC)cn12	-51*	2	/	-6%	/	-8%
CC(C)(C)c1ccc(/C=N/Nc2nncn2N)cc1	?	-5	-33%	6%	0%	-19%
COc1ccccc1OCCn1c(=O)sc2ccccc21	11	-12	15%	15%	0%	i
CN(C)/N=C/c1ccc(OS(=O)(=O)c2ccccc2)cc1	-11	1	-1%	10µM*	-1%	-6%
O=C(c1ccccc1)c1ccccc1C(=O)N1CCOCC1	14	3	16%	3%	0%	-8%
COC(=O)C1CCN(C(=O)Cc2ccc(C)cc2)CC1	0	2	8%	12%	1%	i
CC1CC(C)CN(CCCNC(=O)c2ccc3c(c2)N(Cc2ccccc2)C(=O)c2ccccc2S3=O)C1 (stereo not drawn)	-72*	-20	12%	-45%	2%	i
Fc1ccccc1CSc1nnc(-c2cccnc2)o1	1	0	-18%	7.1µM*	0%	-16%
Clc1cccc(-c2ccc(CNCCCN3CCOCC3)o2)c1	-80*	-23	17%	-3%	-1%	i
CC(C)c1ccc(NC(=O)COc2ccccn2)cc1	0	-16	11%	4µM*	0%	-18%
O=C(OCn1ncc(Cl)c(Cl)c1=O)c1cccc(C(F)(F)F)c1	-71*	-6	-23%	-113%	-1%	-25%
CCN(CC(=O)Nc1ccc2c(c1)OCCO2)C(=O)c1cc(Cl)nc2ccccc12	-7	-8	-15%	-16%	1%	-44%
CCOc1ccccc1NC(=O)CCc1nc(-c2cccc(C)c2)no1	/	-11	-13%	/	/	-21%
COc1cccc(NC(=O)CSc2nnc(NC(=O)C3CC3)s2)c1	-57*	0	8%	-7%	0%	-11%
NC(=NCCCCCCN=C(N)/N=C(\N)Nc1ccc(Cl)cc1)/N=C(\N)Nc1ccc(Cl)cc1	-51*!	-60	-23%	-48%	-1%	-22%
Cc1ccc(-n2nc(C)c3c2OC(N)=C(C#N)C3c2ccccc2F)cc1 (stereo not drawn)	-52*	1	?	-56%	0%	-85%[57.5 µM]
CCN(CC)C(=O)c1sc(N2C(=O)Nc3ccccc3N2O)c(C(=O)OC)c1C	-5	-5	18%	2%	0%	?
CC1CN(CCCCOc2ccc(F)cc2)CC(C)O1 (stereo not drawn)	-50*	-18	-7%	-33%	0%	i
O=C(O)c1cc(O)c2c(c1)[C@@H]([C@H]1c3cc(C(=O)O)cc(O)c3C(=O)c3c(O[C@@H]4O[C@H](CO)[C@@H](O)[C@H](O)[C@H]4O)cccc31)c1cccc(OC3O[C@H](CO)[C@@H](O)[C@H](O)[C@H]3O)c1C2=O (stereo partly drawn)	-56*	0	?	0%	0%	-23%
O=C1c2ccccc2-c2onc3ccc(Oc4ccccc4)c1c23	-116*	-9	5%	-85%	?	i
O=C(NCCC(=O)N1CCN(c2ccccc2O)CC1)c1ccc(Cl)cc1	-5	8	-17%	-6%	0%	-59%
Cc1cccc(/C=C/C(=O)c2ccc(NC3=NCCCS3)cc2)c1	-57*	-2	-28%	-38%	-1%	-8%
CC(C)(C)C(=O)Nc1cccc(-c2nnc(-c3cccc(NC(=O)C(C)(C)C)c3)o2)c1	-25	5	-6%	-1%	0%	-14%[57.5 µM]
SMILES	D3 antag	DRD3 agonist	RGS4 inh	BRCA1 expr act	B2AR arrestin	PTHR1 agonist
O=C(N/N=C/c1cccs1)c1[nH]ncc1Br	-6	-1	12%	3.2µM*	0%	-22%
CN(Cc1ccccc1)C(=O)c1ncn(Cc2ccccc2)c1C(=O)N(C)Cc1ccccc1	47	45*	7%	0%	0%	i
COc1cc(C(=O)NCc2nnc(SCC(=O)NCCc3ccccc3)o2)cc(OC)c1OC	-7	5	8%	-7%	0%	i
N/C(=N/OC(=O)c1cccc([N+](=O)[O-])c1)c1cccc([N+](=O)[O-])c1	-53*	-5	-20%	7.1µM*	0%	-15%
Cc1nc([N+](=O)[O-])cn1CC(O)c1ccc(F)cc1 (stereo not drawn)	-3	-4	16%	0%	1%	-10%
CC(Oc1ccccc1)C(=O)N1CCN(c2ccc(N3CCOCC3)nn2)CC1 (stereo not drawn)	1	1	30%	0%	0%	-25%
CSc1nc(-c2ccc(Cl)cc2)nn1S(=O)(=O)c1ccc(Cl)cc1	0	2	-7%[11.4 µM]	10µM*	5%	-16%
CCOc1ccc(-n2c(=O)c3c(C)c(C)sc3n(CC(=O)NCCc3ccccc3)c2=O)cc1	/	10	-2%	/	/	-3%
CCC(C)NCCOc1ccccc1C (stereo not drawn)	-67*	-34	2%	15%	-1%	-2%
O=C(CN(Cc1ccccc1)S(=O)(=O)c1ccc(F)cc1)NCc1ccccn1	0	0	17%	0%	0%	i
CCN1CCN(CC(O)COc2cccc(OC)c2)CC1 (stereo not drawn)	30	4	-4%	-1%	0%	i
COc1cc(C2CC(=O)Oc3c(C(CCN4CCN(c5ccccc5)CC4)c4ccc(N(C)C)cc4)c(OC)cc(OC)c32)cc(OC)c1OC (stereo not drawn)	-103*	-14	11%	0%	0%	i
Cc1onc(-c2ccccc2)c1NC(=O)Nc1ccc(OC(F)F)cc1	7	-5	10%	-16%	0%	-39%
COc1cccc(NC(=O)C2CCN(Cc3cnn(-c4ccccc4)c3-n3cccc3)CC2)c1	-50*	-1	7%	-54%	-1%	-13%[57.5 µM]
CCc1ccc(C(=O)NNC(=O)CN2C(=O)NC3(CCCC3)C2=O)cc1	-2	1	1%	1%	0%	-5%
CCc1ccc(NC(=O)NCCN2CCc3ccccc3C2)cc1	-69*	-12	-7%[11.4 µM]	35%	0%	i
CC(C)(C)OC(=O)NC1CC2CCCC(C1)N2Cc1ccccc1 (stereo not drawn)	-85*	-21	10%	6%	-1%	-25%
CC(C)C[C@@H](CO)N(Cc1ccccc1)S(=O)(=O)N(Cc1ccccc1)[C@H](CO)CC(C)C	129	48*	-9%	-68%	0%	-55%
COc1ccc(CCC(=O)Nc2ccc(-c3noc(-c4ccc(OC)c(OC)c4)n3)cc2)cc1	48	26	-2%	78%	0%	-9%[57.5 µM]
O=C(NCCCN1CCCC1=O)c1ccc(OC(F)(F)F)cc1	10	1	17%	-4%	0%	i
O=C(NNC1=Nc2cccc3cccc1c23)c1ccc(Br)cc1	-97*	-12	-8%	-52%	0%	i
O=C(c1cccc(F)c1)N1CCN(Cc2ccco2)CC1	0	-1	21%	-14%	0%	i
